Data: PubChem BioAssay (NCATS)
“And” between values parts separate entries of the source, which are not always exact repeats. Equal values may be shown once. The source made the active and inactive calls. Calls follow the shape of the dose curve; as a rule, active = well fitted activation curve with a large enough effect; inconclusive = small, poorly fitted or top-dose-only effect; inactive = no such curve, though single readings can be large or run the other way.

target: Cytochrome P450 3A4 (Homo sapiens) (UniProt P08684); assay: qHTS Assay for Activators of Cytochrome P450 3A4 (AID 885); details: recombinant CYP3A4, Luciferin-PPXE luminescence, 60 min; series mostly up to 57.1 µM; also: nearly all actives have a fitted effect of over 65% in size
Protocol: NIH Molecular Libraries Screening Centers Network [MLSCN]
NIH Chemical Genomics Center [NCGC]
The P450 gene superfamily is involved in the metabolism and clearance of xenobiotics. This assay used human CYP3A4 to measure the dealkylation of luciferin-6' phenylpiperazinylyl (Luciferin-PPXE; […]) to luciferin. The luciferin is then measured by luminescence after the addition of a luciferase detection reagent. Luciferin-PPXE concentration in the assay was equal to its KM for CYP3A4. Inhibitors and some substrates limit the production of luciferin, and decrease measured luminescence; activators increase the production of luciferin and luminescence.
NCGC Assay Protocol Summary:
Two uL of enzyme and substrate mix (final concentrations: 20nM CYP3A4, 25uM Luciferin-PPXE, 200mM KPO4) were dispensed into a white, solid bottom 1536-well microtiter plate. 23nL of compound was transferred by a pin tool. The plate was incubated at RT for 10 min. Two uL of an NADPH regeneration solution (Promega supplied reagent) was dispensed and the reaction was allowed to continue for 60 min at RT. Then the reaction was stopped by reconstituted luciferin detection buffer. After another 20 min of incubation the plate was read on the ViewLux (Perkin Elmer) at 60 sec exposure and 2x2 binning. This protocol was carried out with Promega-Glo reagents and further information can be found at http://www.promega.com/tbs/tb325/tb325.pdf. Data were normalized to the to AC100 inhibition (57 uM ketoconazole).
Keywords: P450, CYP2D6, Luciferase, MLSMR, MLSCN, NIH Roadmap, qHTS, NCGC

Sequence of Cytochrome P450 3A4 (Homo sapiens) (P08684 whole entry, looked up): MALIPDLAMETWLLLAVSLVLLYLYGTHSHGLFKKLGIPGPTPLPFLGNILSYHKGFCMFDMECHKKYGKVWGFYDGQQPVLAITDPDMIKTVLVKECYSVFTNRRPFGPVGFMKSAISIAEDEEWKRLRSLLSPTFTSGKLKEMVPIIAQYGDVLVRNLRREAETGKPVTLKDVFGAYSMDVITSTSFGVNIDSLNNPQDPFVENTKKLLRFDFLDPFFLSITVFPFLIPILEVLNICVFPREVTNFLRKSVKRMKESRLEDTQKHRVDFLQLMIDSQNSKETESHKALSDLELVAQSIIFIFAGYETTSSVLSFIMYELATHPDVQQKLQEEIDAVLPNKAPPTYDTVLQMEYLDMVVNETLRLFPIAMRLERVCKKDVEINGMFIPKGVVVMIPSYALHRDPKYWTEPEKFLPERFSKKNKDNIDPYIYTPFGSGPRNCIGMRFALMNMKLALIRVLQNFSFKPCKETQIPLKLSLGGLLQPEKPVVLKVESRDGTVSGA

Activity change, positive = activation, inactive:
CO[C@H]1COC(=O)[C@@H](Cc2ccccc2)NC(=O)[C@@H](C)COC(=O)C/C=C\[C@@H]1C -36.9% [at 11.4 µM], CCC(=O)CC(NC(=O)OC)c1ccccc1 (stereo not given) -34.8% [at 11.4 µM], O=C(N/N=C1/C[C@@H](O)[C@@H](O)[C@@H]2[C@H]3C(=O)N(c4ccc(F)cc4F)C(=O)[C@@H]3CC[C@@H]12)OCc1ccccc1 -45.4% [at 11.4 µM], CC1CCC2C(=O)OC(COc3ccc(C(C)(C)C)cc3)CN2C1c1ccc(Br)cc1 (stereo not given) -42.1% [at 11.4 µM] and -33.2% [at 11.4 µM], C=CC[C@@H]1C=C[C@@H](O/N=C(/C)CCC(=O)OC[C@@H]2O[C@H](C#Cc3ccccc3)C=C[C@@H]2Oc2ccc(C)cc2)[C@@H](CO)O1 -97.7% [at 11.4 µM], CCOC(=O)OCC1OC(c2cc(C)cc(C)c2)C=CC1OC(=O)OCC (stereo not given) -69.3% [at 11.4 µM], C#CCCCO/N=C1/C[C@@H](O)[C@@H](O)[C@@H]2[C@@H]3C(=O)N(Cc4ccccc4)C(=O)[C@H]3CC[C@H]12 -103% [at 11.4 µM], CC(=O)OCC1OC(C#Cc2ccc(C)cc2C)C=CC1OC(C)=O (stereo not given) -83.4% [at 11.4 µM], C=CCC1C=CC(Oc2ccc(OC)cc2)C(COC(=O)c2ccc(Br)cc2)O1 (stereo not given) -92.4% [at 11.4 µM], C/C(CCC(=O)OC[C@@H]1O[C@H](C#Cc2ccccc2)C=C[C@@H]1Oc1ccc(C)cc1)=N/OC[C@@H](O)[C@H]1O[C@H]2OC(C)(C)O[C@H]2[C@@H]1O -117% [at 11.4 µM], C#CCCCO/N=C1/C[C@@H](O)[C@@H](O)[C@@H]2[C@@H]3C(=O)N(C[C@@H]4CCCO4)C(=O)[C@H]3CC[C@H]12 -43.2% [at 11.4 µM], CCCNC(=O)OC[C@@H]1O[C@H](CCO/N=C\[C@@H](C)[C@H](OCc2ccccc2)C(C)C)C=C[C@@H]1Oc1ccc(OC)cc1 -83.7% [at 11.4 µM], CO[C@H]1COC(=O)C/C=C\[C@@H](C)COC(=O)[C@@H](OCc2ccccc2)/C=C\[C@@H]1C -63.8% [at 11.4 µM], CC(=O)OCC1OC(C#Cc2ccc(Br)cc2)C=CC1OC(C)=O (stereo not given) -46% [at 11.4 µM], CCOC(=O)OCC1OC(C#Cc2ccc(C)cc2C)C=CC1OC(=O)OCC (stereo not given) -58.4% [at 11.4 µM], CO[C@@H]1COC(=O)[C@H](COCc2ccccc2)NC(=O)C/C=C\[C@@H](C)[C@H](OC)COC(=O)[C@@H](C)NC(=O)C/C=C\[C@H]1C -36.6% [at 11.4 µM], COC(=O)C1=C(C)N(Cc2ccccc2)C2=C(C(=O)c3ccccc3)C(c3ccccc3)[C@@](O)(C(=O)OC)C(=O)N2C1c1ccccc1 (stereo not given in full) -54.4% [at 11.4 µM], CCCCC1CN2C(CCC(C)C2c2ccc(Br)cc2)C(=O)O1 (stereo not given) -38.2% [at 11.4 µM] and -43.4% [at 11.4 µM] and -62.6% [at 11.4 µM]

Potency, inactive:
COc1ccc(-c2cc(=O)c3c(OC(C)=O)cc(OC(C)=O)cc3o2)cc1, Cc1cccc(-c2cc(=O)c3cc(Br)ccc3o2)c1, COC(=O)[C@@H]1C[C@@H]2CC[C@@H](O)C[C@@H]2N1Cc1ccc(Cl)cc1, Cc1c(O)c(O)cc2c1oc1c3ccccc3oc(=O)c21, CCCCCCN(C(=O)CCCCCN1C(=O)NC(C2CCCCC2)C(C(=O)OCc2ccccc2)=C1C)C(C(=O)NCCCC)c1ccc(OCC(=O)OC)c(C(=O)OC)c1 (stereo not given), COC(=O)[C@@H]1C[C@H]2CC[C@H](O)C[C@H]2N1Cc1ccc(N2CCOCC2)cc1, Cn1c(=O)c(C(=O)COC(=O)c2cc(-c3ccco3)nc3ccccc23)c(N)n(Cc2ccccc2)c1=O, COC(=O)c1ccc(C(NC(=O)OCc2ccccc2)/C(=C/[C@@H](C)C(=O)NCc2ccc(C)o2)c2cccnc2)cc1 (stereo not given in full), CCC1=C2CC[C@H]3C(=O)N(c4ccccc4)C(=O)[C@H]3[C@H]2[C@@]2(C)C(=NCC(=O)OC)OC(=O)N2C1=O, COc1cc(OC)c2c(=O)c(-c3ccc4c(c3)OCO4)coc2c1, NC(Cc1cnc[nH]1)C(=O)Nc1ccc2ccccc2c1 (stereo not given), O=c1c2cc(O)c(O)cc2oc2cc(O)c(C3OC(CO)C(O)C(O)C3O)c(O)c12 (stereo not given), CC(C)Cn1c(N)c(C(=O)COC(=O)c2cc(C(F)(F)F)nc3c(C(F)(F)F)cccc23)c(=O)n(C)c1=O, COC(=O)c1ccc(C(NC(=O)OCc2ccccc2)/C(F)=C/[C@@H](C)C(=O)N(C)Cc2cccnc2)cc1 (stereo not given in full), CCCN1CC(CSC)C[C@H]2c3cccc4[nH]cc(c34)C[C@H]21 (stereo not given in full), CN(C)C(=O)[C@@H]1C[C@H]1[C@@H](NC(=O)OCc1ccccc1)c1ccccc1, COC(=O)c1cccc(C#CC(NP(=O)(c2ccccc2)c2ccccc2)c2ccccc2)c1 (stereo not given), COC(=O)c1cccc(C23CC4(C2)[C@H](CN(CC2CCCCC2)[C@@H]4c2ccccc2)C3c2ccc(C(F)(F)F)cc2)c1 (stereo not given in full), Cc1ccc(CNC(=O)C2(CC(C)C)C=CCN2C(=O)c2ccccc2)o1 (stereo not given), COc1cccc(-c2cc(=O)c3ccc(OC)cc3o2)c1, C[C@H](NC(=O)[C@@H]1C[C@H]1[C@@H](NC(=O)OCc1ccccc1)c1ccccc1)c1ccccc1, COC(=O)[C@@H]1C[C@@H]2CC[C@@H](O)C[C@@H]2N1Cc1ccccc1OS(=O)(=O)c1ccc(C)cc1
